In PubChem BioAssay AID504580 (NMMLSC, 2011):
Fewer than 10 of roughly 2,000 compounds were called active. These entries were drawn from the full list. A number with no mark means an inactive call.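 The calls were made as follows: active = compounds that quench the bead-bound fluorescent RNA probe, cutting fluorescence to under half of the solvent control; inactive = the rest.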

Test: fluorescent RNA aptamer quenching, single concentration, confirmation, artefact control for GRK2 RNA aptamer inhibitor project, biochemical, single point, cherry pick 1, flow cytometry (AID 504580);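 also: counterscreen run without GRK2 so only probe quenching by compound is measured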
Conditions: Carboxyfluorescein RNA aptamer on beads, at 10 µM, stronger effect = lower value
For CC(C)Cn1c(CN(Cc2ccccc2)Cc2ccccc2)nc2c1c(=O)n(C)c(=O)n2C, the fluorescence response (% of DMSO) was 98%. For Cn1c(=O)[nH]c(=O)c2c1nc(N1CCN(C(c3ccccc3)c3ccccc3)CC1)n2CCO, the fluorescence response (% of DMSO) was 98.3%. With NC(=O)C1CCN(C(=O)c2ccc3c(=O)n(Cc4cccc(Br)c4)c(=S)[nH]c3c2)CC1 the fluorescence response (% of DMSO) was 98.1%. For Nc1ccc2nc3c(=O)[nH]c(=S)[nH]c3nc2c1, the fluorescence response (% of DMSO) was 83.9%. O=C(Nc1nnc(-c2ccccc2)o1)c1cccc(S(=O)(=O)N2CCOCC2)c1 showed a fluorescence response (% of DMSO) of 101%. OC(CN=c1sc2ccccc2n1CC(O)COc1ccccc1)COc1ccccc1 (stereo not drawn) gave a fluorescence response (% of DMSO) of 95.8%. Work on O=C(COc1ccccc1)NCCc1nc2ccccc2[nH]1 yielded a fluorescence response (% of DMSO) of 99.7%. Cc1ccc(N2C(=O)C3N=NN(CC(=O)N4N=C(c5cccc6ccccc56)CC4c4ccccc4)C3C2=O)cc1 (stereo not drawn) showed a fluorescence response (% of DMSO) of 101%. Work on CN/C(=C\[N+](=O)[O-])NCCSCc1csc(CN(C)C)n1 yielded a fluorescence response (% of DMSO) of 99.2%. CCOC(=O)C(C)n1cnc2scc(-c3ccc(C)c(C)c3)c2c1=O (stereo not drawn) gave a fluorescence response (% of DMSO) of 95.4%. COc1ccc(C(=O)NCCNc2ccc([N+](=O)[O-])cn2)cc1 showed a fluorescence response (% of DMSO) of 99.4%. O=S(=O)(Nc1ccc(-c2ccc(N3CCOCC3)nn2)cc1)c1cc(Cl)ccc1Cl gave a fluorescence response (% of DMSO) of 108%. Compound CN(Cc1ccccc1)C(=O)c1cccc(C(=O)N(C)Cc2ccccc2)c1 has a fluorescence response (% of DMSO) of 101%. COCCCNC(=O)CNC(=O)c1nn(-c2ccc(OC)cc2)c(=O)c2ccccc12 showed a fluorescence response (% of DMSO) of 96.3%. For CCC(=C/c1sc2ccc3ccccc3c2[n+]1C)/C=C1\Sc2ccc3ccccc3c2N1C, the fluorescence response (% of DMSO) was 10.7% (active). In the case of O=C(c1ccc(Cl)cc1)c1ccc(OCC(O)CN2CCCCC2)cc1 (stereo not drawn), the fluorescence response (% of DMSO) is reported as 101%. Work on C/C(=N\Nc1nc2ccccc2[nH]1)c1cccs1 yielded a fluorescence response (% of DMSO) of 92.8%. For O=C(O)c1ccc2c(c1)C(=O)N(c1ccc(/C=C/C(=O)c3ccccc3)cc1)C2=O, the fluorescence response (% of DMSO) was 99.8%. In the case of CCN1/C(=C/c2ccc3ccc(C)cc3[n+]2CC)Sc2ccccc21, the fluorescence response (% of DMSO) is reported as 142%. Cc1ccc(C(CNC(=O)Nc2cccc(C)c2)N2CCN(C)CC2)cc1 (stereo not drawn) showed a fluorescence response (% of DMSO) of 98%. Compound COc1ccc(Cl)cc1NC(=O)CCS(=O)(=O)c1cc2c(cc1C)NC(=O)CO2 has a fluorescence response (% of DMSO) of 99.6%. Work on COc1ccc(Nc2nc(-c3cccnc3)nc3ccccc23)cn1 yielded a fluorescence response (% of DMSO) of 101%. Work on COc1cc(C(=O)NCc2ccc3c(c2)cc(C)n3C)cc(OC)c1OC yielded a fluorescence response (% of DMSO) of 96.5%. O=C(Nc1ccc(-c2nnc(-c3ccccc3)o2)cc1)c1ccc(Br)o1 gave a fluorescence response (% of DMSO) of 98.8%. Compound O=c1[nH]c(SCc2ccccc2)nnc1-c1ccccc1 has a fluorescence response (% of DMSO) of 98.2%. For COc1ccc(-n2nc(C(=O)NCC(=O)N3CCCCCC3)c3ccccc3c2=O)cc1Cl, the fluorescence response (% of DMSO) was 105%. For Cc1nn(Cc2ccc(F)cc2)c(C)c1NC(=O)c1noc2c1CCc1ccccc1-2, the fluorescence response (% of DMSO) was 97%. For Cc1cc(C(=O)NC2CCN(Cc3ccccc3)CC2)n[nH]1, the fluorescence response (% of DMSO) was 96.6%. Work on CCN1/C(=C\c2ccc3ccccc3[n+]2CC)Sc2cc(C)ccc21 yielded a fluorescence response (% of DMSO) of 173%. With Cc1csc(=O)n1CC(=O)OCC(=O)N(CC(C)C)c1c(N)n(Cc2ccccc2)c(=O)[nH]c1=O the fluorescence response (% of DMSO) was 99.2%. In the case of CCCCn1nc(C(=O)OCC(=O)Nc2sccc2C(N)=O)c2ccccc2c1=O, the fluorescence response (% of DMSO) is reported as 99.8%. In the case of CSc1nc2ccccc2c(=O)n1Cc1ccc(F)cc1, the fluorescence response (% of DMSO) is reported as 100%. Cc1ccccc1-c1nnn(CC(=O)c2ccc(S(=O)(=O)N3CCCC3)cc2)n1 gave a fluorescence response (% of DMSO) of 96.4%. Cc1cccc(NC(=O)C2CCCN(C(=O)NCc3ccccc3)C2)c1C (stereo not drawn) gave a fluorescence response (% of DMSO) of 102%. In the case of O=C(NCc1ccccc1)c1cccc(NC(=O)C2CCCCC2)c1, the fluorescence response (% of DMSO) is reported as 98%. Work on CCOC(=O)C1CCCN(Cc2nc(N)nc(Nc3ccc(C)cc3)n2)C1 (stereo not drawn) yielded a fluorescence response (% of DMSO) of 80%. In the case of COc1ccc(Nc2cc(Sc3ccc(OC)cc3)ncn2)cc1, the fluorescence response (% of DMSO) is reported as 101%. Compound CCOCCCNC(=O)C(NC(=O)CNC(=O)c1ccccc1)c1ccc(OC)cc1 (stereo not drawn) has a fluorescence response (% of DMSO) of 96%. For Cc1cc2cc(CNC(=O)c3cccs3)ccc2[nH]1, the fluorescence response (% of DMSO) was 86.2%. Work on COc1ccc(N2CCN(C(CNS(=O)(=O)c3ccc(C)cc3)c3ccccc3)CC2)cc1 (stereo not drawn) yielded a fluorescence response (% of DMSO) of 98.2%. Compound COC(=O)c1ccc(C)c(NC(=O)C2CC(=O)N(C3CCCC(C)C3C)C2)c1 (stereo not drawn) has a fluorescence response (% of DMSO) of 94.9%. Compound CC(=O)N1CC[n+]2c(-c3ccc([N+](=O)[O-])cc3)csc21 has a fluorescence response (% of DMSO) of 103%. With CN(CC(=O)Nc1ccc(N2CCOCC2)cc1)CC(=O)Nc1ccccc1[N+](=O)[O-] the fluorescence response (% of DMSO) was 101%. Compound Cc1cc(/C=C2\SC(=O)N(C)C2=O)c(C)n1-c1cccc(C(=O)O)c1 has a fluorescence response (% of DMSO) of 96.6%. C=C(C)C(=O)Nc1cccc(C2=NOC3(C2)C[C@H](C(N)=O)N(C(=O)C(c2ccccc2)c2ccccc2)C3)c1 (stereo partly drawn) showed a fluorescence response (% of DMSO) of 102%. In the case of CCCc1nc2ccccc2c(=O)n1NC(=O)c1c(O)c2ccccc2[nH]c1=O, the fluorescence response (% of DMSO) is reported as 101%. For CSc1ccc(/C=C2\NC(=O)NC2=O)cc1, the fluorescence response (% of DMSO) was 95.8%. In the case of CCOc1ccccc1C(=O)NCc1ccco1, the fluorescence response (% of DMSO) is reported as 96%. With COc1ccccc1NC(=O)CSc1nc2sc3c(c2c(=O)n1-c1ccccc1)CCN(C)C3 the fluorescence response (% of DMSO) was 94.8%. With O=C(c1cnn(-c2ccc(Cl)cc2)c1)c1ccccc1O the fluorescence response (% of DMSO) was 101%. Compound O=C(NC(=O)c1cc(OCC(F)(F)F)ccc1OCC(F)(F)F)Nc1ccccc1 has a fluorescence response (% of DMSO) of 103%. Work on O=C(Oc1ccc(Br)cc1)c1cccnc1 yielded a fluorescence response (% of DMSO) of 96.7%. Cc1nc(C(=O)NCc2ccccc2)sc1C1(C)CC(c2cccnc2)=NO1 (stereo not drawn) gave a fluorescence response (% of DMSO) of 97.1%. In the case of Cc1nc(Nc2ccccc2F)c2nnn(Cc3ccccc3Cl)c2n1, the fluorescence response (% of DMSO) is reported as 99.8%. COC(=O)N/N=C/c1ccc(/C=N/NC(=O)OC)cc1 gave a fluorescence response (% of DMSO) of 100%. Work on O=C(NCC12CC3CC(C1)CC(CNC(=O)N1CCCC1)(C3)C2)N1CCCC1 yielded a fluorescence response (% of DMSO) of 98.2%. COc1cc(C(=O)OCC(=O)N(CC(C)C)C2CCS(=O)(=O)C2)ccc1OCC(C)C (stereo not drawn) showed a fluorescence response (% of DMSO) of 91.4%. CC(=O)c1ccc(OCC(O)CN2CCN(S(=O)(=O)c3cccc(Br)c3)CC2)cc1 (stereo not drawn) gave a fluorescence response (% of DMSO) of 142%. For CC(C)CN(C(=O)c1cccc(S(=O)(=O)N2CCCCC2)c1)C1CCS(=O)(=O)C1 (stereo not drawn), the fluorescence response (% of DMSO) was 102%. O=C(NNc1ncnc2c1cnn2-c1ccccc1)c1ccco1 showed a fluorescence response (% of DMSO) of 97.9%. Work on O=C1C2N=NN(CC(=O)N3N=C(c4cccc5ccccc45)CC3c3ccccc3)C2C(=O)N1c1ccccc1 (stereo not drawn) yielded a fluorescence response (% of DMSO) of 91.2%. Cc1ccc(-c2nn(-c3ccccc3)cc2/C=C2\SC(=S)N(CCCCCC(=O)O)C2=O)o1 gave a fluorescence response (% of DMSO) of 136%. O=C(CCS(=O)(=O)c1ccc(Br)cc1)NCCc1ccc(Cl)cc1 gave a fluorescence response (% of DMSO) of 102%. Compound COCCn1c(C)cc(C(=O)CN2c3cccc4cccc(c34)S2(=O)=O)c1C has a fluorescence response (% of DMSO) of 98%. With O=C(c1cc2cc(F)ccc2[nH]1)N1CCN(c2ccc(F)cc2)CC1 the fluorescence response (% of DMSO) was 97.9%. Compound COc1ccc(NC(=O)CN(C)C(=O)c2cc(-c3ccc(C)o3)nc3ccccc23)cc1 has a fluorescence response (% of DMSO) of 100%. With O=C(CCNC(=O)c1ccccc1)NN=Cc1ccc(Br)o1 the fluorescence response (% of DMSO) was 96.6%. O=C(COC(=O)c1ccc(F)cc1F)Nc1ncccn1 gave a fluorescence response (% of DMSO) of 95.8%. Work on Cc1ccc(S(=O)(=O)CCC(=O)Nc2nnc(CC(C)C)s2)cc1 yielded a fluorescence response (% of DMSO) of 99.8%. O=C(NCc1ccccc1Cl)c1ccc2c(=O)n(CC3CCCO3)c(=S)[nH]c2c1 (stereo not drawn) showed a fluorescence response (% of DMSO) of 95.6%. CC(NC(=O)C1CCCN(S(=O)(=O)c2ccc(-n3cnnn3)cc2)C1)c1ccc(F)cc1 (stereo not drawn) gave a fluorescence response (% of DMSO) of 105%. Work on C/C(=N\OCC(=O)O)c1ccc(Cl)cc1 yielded a fluorescence response (% of DMSO) of 101%. Work on Cn1c(=O)c2c(nc(N3CCOCC3)n2CCNC2=NCCC2)n(C)c1=O yielded a fluorescence response (% of DMSO) of 99.8%. CNS(=O)(=O)c1cccc(C(=O)NCC2CCCCC2)c1 gave a fluorescence response (% of DMSO) of 101%. CCOC(=O)c1sc2nc(CSc3ccccc3)[nH]c(=O)c2c1C gave a fluorescence response (% of DMSO) of 106%. Compound COc1cccc(CN(C)CC(=O)Nc2sc3c(c2C#N)CCC3)c1 has a fluorescence response (% of DMSO) of 99.9%. For CCN1C(=O)[C@H]2[C@@H](c3ccc(-c4ccc(OC)cc4)cc3)N[C@@](Cc3ccccc3)(C(=O)OC)[C@H]2C1=O, the fluorescence response (% of DMSO) was 96.4%. Compound Cc1ccccc1CN1CCN(CC(=O)NCc2ccccn2)C1=O has a fluorescence response (% of DMSO) of 101%.
